± gives the standard deviation.
Key:
Test in all cases: peptide microarray binding signal (635 nm), min-max normalized on array (fraction of array maximum); higher = stronger binding
[1] = molecular target: T1, HaloTag-ATRX ADD domain (163-292)
T1 chain: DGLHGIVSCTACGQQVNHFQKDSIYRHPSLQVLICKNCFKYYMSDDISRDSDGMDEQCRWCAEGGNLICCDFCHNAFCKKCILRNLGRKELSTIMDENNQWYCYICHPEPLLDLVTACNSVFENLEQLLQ
In short: (§1)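 For each library, binding signal was taken as the triplicate-spot mean intensity and then min-max scaled. Spots of histone 13-mer peptide–cellulose conjugates on nitrocellulose, printed in triplicate with a Cy3 tracer, were probed for 1 h at 4°C with either biotin-labelled HaloTag reader fusions (10 nM to 1 μM) and streptavidin-Alexa Fluor 647 or rabbit histone antibodies (1:10,000 to 1:2,000) and anti-rabbit Alexa 647. Readout at 635 nm came from an Axon GenePix 4000B.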

[2] = molecular target: HaloTag-ING2 PHD (mouse Ing2 200-280)
In short: as §1

[3] = molecular target: anti-H3K4me3 antibody ab8580
In short: as §1

[4] = molecular target: anti-H3K9me3 antibody ab8898
In short: as §1

[5] = peptide region: H3 20-32, peptide modifications: H3R26me2a H3K27me2, binder concentration: 1:2,000 dilution
[6] = peptide region: H3 20-32, peptide modifications: H3R26me2a H3K27me2, binder concentration: 1:10,000 dilution
[7] = peptide region: H3 20-32, peptide modifications: H3R26me2a, binder concentration: 1:2,000 dilution
[8] = peptide region: H3 20-32, peptide modifications: H3R26me2a, binder concentration: 1:10,000 dilution
[9] = peptide region: H3 30-42, peptide modifications: H3K36ac H3K37me2, binder concentration: 1:2,000 dilution
[10] = peptide region: H3 30-42, peptide modifications: H3K36ac H3K37me2, binder concentration: 1:10,000 dilution
[11] = peptide region: H3 30-42, peptide modifications: H3K36ac H3K37ac, binder concentration: 1:2,000 dilution
[12] = peptide region: H3 30-42, peptide modifications: H3K36ac H3K37ac, binder concentration: 1:10,000 dilution
[13] = peptide region: H3 20-32, peptide modifications: H3R26me2a H3K27me3, binder concentration: 1:2,000 dilution
[14] = peptide region: H3 20-32, peptide modifications: H3R26me2a H3K27me3, binder concentration: 1:10,000 dilution

For LATKAARKSAPAT [H3 20-32 L A T K A A Rme2a Kme2 S A P A T], the “peptide microarray binding signal” value ([1]; peptide region: H3 20-32, peptide modifications: H3R26me2a H3K27me2, binder concentration: 50 nM) was 0.004984 ± 4.8e-05, the “peptide microarray binding signal” value ([1]; peptide region: H3 20-32, peptide modifications: H3R26me2a H3K27me2, binder concentration: 500 nM) was 0.00857 ± 0.00072 and the “peptide microarray binding signal” value ([2]; peptide region: H3 20-32, peptide modifications: H3R26me2a H3K27me2, binder concentration: 10 nM) was 0.0166 ± 0.00092. The “peptide microarray binding signal” value ([2]; peptide region: H3 20-32, peptide modifications: H3R26me2a H3K27me2, binder concentration: 100 nM) was 0.0255 ± 0.00049, the “peptide microarray binding signal” value [3, 5] was 0.0097 ± 0.0011 and the “peptide microarray binding signal” value [3, 6] was 0.0118 ± 0.00089. The “peptide microarray binding signal” value [4, 5] was 0.0051 ± 0.00036 and the “peptide microarray binding signal” value [4, 6] was 0.00363 ± 7.8e-05.

LATKAARKSAPAT [H3 20-32 L A T K A A Rme2a K S A P A T] was tested, and the “peptide microarray binding signal” value ([1]; peptide region: H3 20-32, peptide modifications: H3R26me2a, binder concentration: 50 nM) was 0.00357 ± 0.0001, the “peptide microarray binding signal” value ([1]; peptide region: H3 20-32, peptide modifications: H3R26me2a, binder concentration: 500 nM) was 0.00624 ± 0.00038 and the “peptide microarray binding signal” value ([2]; peptide region: H3 20-32, peptide modifications: H3R26me2a, binder concentration: 10 nM) was 0.00806 ± 0.00052. For the same binder, the “peptide microarray binding signal” value ([2]; peptide region: H3 20-32, peptide modifications: H3R26me2a, binder concentration: 100 nM) was 0.0122 ± 0.0012, the “peptide microarray binding signal” value [3, 7] was 0.00525 ± 0.00065 and the “peptide microarray binding signal” value [3, 8] was 0.004907 ± 3.6e-05. The “peptide microarray binding signal” value [4, 7] was 0.00334 ± 0.00044 and the “peptide microarray binding signal” value [4, 8] was 0.00294 ± 6.7e-05.

In the case of PATGGVKKPHRYR [H3 30-42 P A T G G V Kac Kme2 P H R Y R], the “peptide microarray binding signal” value ([1]; peptide region: H3 30-42, peptide modifications: H3K36ac H3K37me2, binder concentration: 50 nM) is reported as 0.0026 ± 5.2e-05, the “peptide microarray binding signal” value ([1]; peptide region: H3 30-42, peptide modifications: H3K36ac H3K37me2, binder concentration: 500 nM) is reported as 0.00462 ± 0.00028 and the “peptide microarray binding signal” value ([2]; peptide region: H3 30-42, peptide modifications: H3K36ac H3K37me2, binder concentration: 10 nM) is reported as 0.00269 ± 6.6e-05. The “peptide microarray binding signal” value ([2]; peptide region: H3 30-42, peptide modifications: H3K36ac H3K37me2, binder concentration: 100 nM) was 0.00354 ± 8.3e-05, the “peptide microarray binding signal” value [3, 9] was 0.00125 ± 9e-05 and the “peptide microarray binding signal” value [3, 10] was 0.00097 ± 2e-05. For the same binder, the “peptide microarray binding signal” value [4, 9] was 0.00166 ± 9.8e-05 and the “peptide microarray binding signal” value [4, 10] was 0.00127 ± 0.0001.

PATGGVKKPHRYR [H3 30-42 P A T G G V Kac Kac P H R Y R] was tested, and the “peptide microarray binding signal” value ([1]; peptide region: H3 30-42, peptide modifications: H3K36ac H3K37ac, binder concentration: 50 nM) was 0.00357 ± 6.3e-05, the “peptide microarray binding signal” value ([1]; peptide region: H3 30-42, peptide modifications: H3K36ac H3K37ac, binder concentration: 500 nM) was 0.00462 ± 8.3e-05 and the “peptide microarray binding signal” value ([2]; peptide region: H3 30-42, peptide modifications: H3K36ac H3K37ac, binder concentration: 10 nM) was 0.00489 ± 0.00017. The “peptide microarray binding signal” value ([2]; peptide region: H3 30-42, peptide modifications: H3K36ac H3K37ac, binder concentration: 100 nM) was 0.00539 ± 0.00019, the “peptide microarray binding signal” value [3, 11] was 0.00264 ± 0.00042 and the “peptide microarray binding signal” value [3, 12] was 0.003024 ± 2.6e-05. For the same binder, the “peptide microarray binding signal” value [4, 11] was 0.00427 ± 0.00042 and the “peptide microarray binding signal” value [4, 12] was 0.00271 ± 0.00018.

With LATKAARKSAPAT [H3 20-32 L A T K A A Rme2a Kme3 S A P A T] the “peptide microarray binding signal” value ([1]; peptide region: H3 20-32, peptide modifications: H3R26me2a H3K27me3, binder concentration: 50 nM) was 0.00539 ± 0.00011, the “peptide microarray binding signal” value ([1]; peptide region: H3 20-32, peptide modifications: H3R26me2a H3K27me3, binder concentration: 500 nM) was 0.0116 and the “peptide microarray binding signal” value ([2]; peptide region: H3 20-32, peptide modifications: H3R26me2a H3K27me3, binder concentration: 10 nM) was 0.0206 ± 0.0011. The “peptide microarray binding signal” value ([2]; peptide region: H3 20-32, peptide modifications: H3R26me2a H3K27me3, binder concentration: 100 nM) was 0.0261 ± 0.0021, the “peptide microarray binding signal” value [3, 13] was 0.0393 ± 0.004 and the “peptide microarray binding signal” value [3, 14] was 0.0294 ± 0.0026. For the same binder, the “peptide microarray binding signal” value [4, 13] was 0.0809 ± 0.0092 and the “peptide microarray binding signal” value [4, 14] was 0.052 ± 0.0034.

Source: the supplement of paper PMC4022240
